# An excerpt weighted towards active compounds, which were near 27% of everything screened.
# CYP2C19 inhib = blocks human cytochrome P450 2C19; inhibition, % at 5 µM; AID 778; P33261; 96,000 compounds, 21% hits; CYP2C19 Supersomes, luciferin-H EGE luminescence, 30 min;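 active = CYP2C19 inhibition above a set limit at 5 µM in the primary screen, cut at about 50% in these data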;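 note: plate controls were negative control wells for no effect and 2.5 mM tranylcypromine positive control for full effect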
# Target sequence (P33261 whole entry, looked up): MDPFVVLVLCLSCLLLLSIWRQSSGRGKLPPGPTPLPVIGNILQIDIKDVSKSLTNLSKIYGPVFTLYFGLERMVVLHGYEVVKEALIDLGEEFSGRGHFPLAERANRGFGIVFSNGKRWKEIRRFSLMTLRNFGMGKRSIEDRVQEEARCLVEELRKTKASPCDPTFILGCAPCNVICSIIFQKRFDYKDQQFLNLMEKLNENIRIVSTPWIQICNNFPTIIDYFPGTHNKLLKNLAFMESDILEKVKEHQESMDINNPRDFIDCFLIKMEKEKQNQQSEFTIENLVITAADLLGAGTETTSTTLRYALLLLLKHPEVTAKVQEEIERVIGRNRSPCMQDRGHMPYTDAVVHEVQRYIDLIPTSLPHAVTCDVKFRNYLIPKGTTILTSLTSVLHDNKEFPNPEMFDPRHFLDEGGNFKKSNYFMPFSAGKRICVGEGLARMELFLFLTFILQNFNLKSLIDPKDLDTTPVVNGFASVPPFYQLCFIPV
# CYP2C9 activ = CYP2C9 (human) activation; activation factor at 5 µM; recombinant CYP2C9, luciferin-H conversion, luminescence; active compounds read high; factor 1 = untreated enzyme, 0 = blocked; P11712; AID 1024; 96,000 compounds, 1.4% hits;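 active = activation factor of 2 or more for CYP2C9 at a 5 µM dose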;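 note: 0 = sulfaphenazole-blocked wells and 1 = vehicle-only wells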
# CYP2C19 act = cytochrome P450 2C19 (human) activation; 96,000 tested, under 10 active; activation factor at 5 µM; recombinant CYP2C19, luciferin-H EGE luminescence; active compounds read high; 0 = fully inhibited enzyme, 1 = untreated enzyme; P33261;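 active = activation factor of at least 2 at 5 µM in the primary screen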;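 note: 0 = wells with 2.5 mM tranylcypromine and 1 = vehicle-only wells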
# Cav3 T inh = inhibitors of human Cav3.2 T-type calcium channel; O95180; Cav3.2-expressing cells, Fluo-4 calcium fluorescence FDSS; active compounds read low; B-score at 10 µM; 100,000 compounds, 4% hits; AID 449739;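 active = single-dose well whose peak fluorescence ratio is a statistical outlier from its plate by either plate-standardised score or position-corrected B-score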
# CYP2C9 inh = blocks human cytochrome P450 2C9. AID 777. inhibition, % at 5 µM. CYP2C9 Supersomes, luciferin-H conversion, luminescence. P11712. 96,000 compounds, 20% hits;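 active = blocking of liver enzyme CYP2C9 beyond about 50% at 5 µM, limit read from the data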
# The depositor's hits bear a star; x = no result given.
SMILES,CYP2C19 inhib,CYP2C9 activ,CYP2C19 act,Cav3 T inh,CYP2C9 inh
COC(=O)CSc1nnc(-c2ccccc2O)n1-c1ccc(C)cc1,57*,0.6,0.4,x,37
CSc1nc2sc3c(c2c2nnnn12)CCC3,62*,0.9,0.4,x,11
CC(C)=CC(=O)Nc1nnc(-c2cccnc2)s1,87*,0.9,0.1,0.085,10
CCNc1nc2c(c(=O)[nH]c(=O)n2C)n1Cc1ccc(F)cc1,-7,1.1,1.1,x,-7
CC(NC(=O)C1CC2CCCC(C1)C2=O)c1ccccc1 (stereo not drawn),10,1.1,0.9,x,-9
Cc1sc2nc(SCC(=O)N(C)C)[nH]c(=O)c2c1C,34,0.5,0.7,-0.15,54*
O=C(/C(=C/O)N=Nc1ccccc1)c1ccncc1,96*,0.3,0,x,68*
Cn1c(=O)c(C(=O)CN2CCCc3ccccc32)c(N)n(Cc2ccccc2)c1=O,87*,0.1,0.1,-4.1*,93*
Cc1cc(NCc2ccccn2)nc2ccccc12,56*,3*,0.4,0.033,-197
Cc1ccc2c(c1)nnn2C1CCN(S(=O)(=O)c2ccc(C(=O)N3C(C)CCCC3C)cc2)CC1 (stereo not drawn),77*,0.5,0.2,x,50
O=C(COc1ccccc1)Nc1nc2ccccc2[nH]1,34,0.7,0.7,-1.2,26
O=C1CC(O)(C(F)F)Oc2ccc3ccccc3c21 (stereo not drawn),85*,0.4,0.2,x,60*
O=S(=O)(NCCSCc1ccc(Cl)c(Cl)c1)c1ccc2c(c1)OCCO2,x,x,x,-2.7,x
CCOc1ccc(-c2nc(C#N)c(NCC3CCCO3)o2)cc1 (stereo not drawn),-2,0.9,1,0.37,7
CCOC(=O)N1CCC(NC(=O)c2cc3c(C)nc4ccccc4c3o2)CC1,40,0.4,0.6,-0.74,61*
Cc1cccc(NC(=O)CSc2nc3ccccc3o2)c1,69*,1.1,0.3,-6.9*,-15
O=C(Oc1ccc(-c2cnc3ccccc3n2)cc1)c1cccc([N+](=O)[O-])c1,67*,0.9,0.3,-1.1,15
COc1ccccc1CC1(C)NC(=O)N(CC(=O)Nc2cc(C)on2)C1=O (stereo not drawn),4,0.7,1,-0.3,28
COc1ccc2c(c1)CCc1c(C(=O)Nc3ccc(OC)c(OC)c3)noc1-2,22,1.1,0.8,0.25,-7
O=C(CS(=O)(=O)c1ccccc1)Nc1nc(-c2ccccc2)cs1,76*,0,0.2,-4.9*,98*
COCCNC(=O)c1cc2c(=O)n3cccc(C)c3nc2n(Cc2ccncc2)c1=N,51*,0.6,0.5,0.49,39
COC(=O)CSc1nnc(-c2ccc(S(=O)(=O)NCc3ccccc3Cl)cc2)o1,4,0.7,1,0.39,34
O=C(CCN1CCC(c2ccccc2)C1)c1ccccc1 (stereo not drawn),88*,0.4,0.1,2.2,58*
CCOc1cc(-c2cc(-c3ccc(C)o3)nc(N)c2C#N)ccc1O,18,0.6,0.8,1,38
Cc1cc(C(F)(F)F)nn1Cc1n[nH]c(=S)n1Cc1ccccc1,x,x,x,-0.21,x
SMILES,CYP2C19 inhib,CYP2C9 activ,CYP2C19 act,Cav3 T inh,CYP2C9 inh
CCOC(=O)C(C(C)=O)C(c1ccc(OC)cc1)C(C(C)=O)C(=O)OCC (stereo not drawn),-8,1.2,1.1,0.68,-18
Cc1cccc(CC(=O)OCn2nnc3ccccc3c2=O)c1,33,1.1,0.7,-0.93,-10
CCOC(=O)Cc1csc(NC(=O)c2ccncc2)n1,78*,0.4,0.2,-0.24,56*
CCOC(=O)NCCc1ccc(OC)cc1,83*,0.4,0.2,0.26,64*
Cc1nc(SCC(=O)c2ccc(F)cc2)c([N+](=O)[O-])[nH]1,28,0.7,0.7,1.7,34
CCN(CC)S(=O)(=O)c1cccc(-c2nnc(SC(C)C(N)=O)n2CCc2ccccc2)c1 (stereo not drawn),46,0.4,0.5,1,56*
C=CCC(C#Cc1ccccc1)[N+](C)(C)CC=C (stereo not drawn),2,1.1,1,-0.57,-13
COc1ccc(C(=O)c2ccc(OC)c3cccc(O)c23)cc1OC,50,0.2,0.5,-1.5,84*
COc1cccc(-c2cc(C(=O)N3C(C)CCCC3C)no2)c1 (stereo not drawn),44,1.6,0.6,-3.7,-55
Cc1c(NS(=O)(=O)c2cccc(C(=O)NCc3ccc(Cl)cc3)c2)c(=O)n(-c2ccccc2)n1C,51*,0.7,0.5,-3.8,33
CC(=O)Nc1ccc2c(c1)C(=O)N(C1CCCCC1)C2=O,-7,0.9,1.1,x,14
CC(=O)c1ccc(N(C)C)c2c(N(C)C)cccc12,-4,1.1,1,-2.1,-12
CN1C(=O)OC(C)(CCc2ccccc2)C1(C)O (stereo not drawn),25,1,0.7,-1,-1
O=C(CN1C(=O)CNC1=O)Nc1cccc(C(F)(F)F)c1,-3,1,1,-0.089,-3
CCCn1cnc2c(c1=O)c1nc3ccccc3nc1n2CCc1ccccc1,90*,0.6,0.1,0.4,39
CC(C)(C)C(=O)c1sc2nc(-c3cccs3)cc(C(F)(F)F)c2c1N,-10,0.9,1.1,-8.3*,14
O=C(Oc1ccc2c(=O)c(Cl)coc2c1)c1ccncc1,75*,0.2,0.3,-0.58,77*
O=Cc1c(Sc2ccccc2)nc2ccccn2c1=O,72*,0.7,0.3,0.35,29
CC(C)(C)Nc1nc(NN)nc(NC(C)(C)C)n1,5,0.8,1,-0.76,17
CC(=O)N1C(c2ccccc2)CC(=O)OC1c1ccc2c(c1)OCO2 (stereo not drawn),69*,0.9,0.3,2.5,14
O=C1CC2(CCCC2)Oc2ccc(F)cc21,x,x,x,0.43,x
Clc1ccc(CON/C=N/c2ncnc3sccc23)c(Cl)c1,15,0.8,0.8,-0.82,22
COc1ccccc1NC(=O)N(CCCN1CCOCC1)Cc1cc2cc3c(cc2[nH]c1=O)OCO3,16,0.9,0.8,-0.04,8
CCN(CC)S(=O)(=O)c1ccc2[nH]cc(C(=O)NCCc3ccc(OC)c(OC)c3)c(=O)c2c1,57*,0.4,0.4,0.47,60*
O=C(CSc1nnc(-c2ccco2)n1Cc1ccco1)N1CCOCC1,1,1,1,0.16,1
O=C(COc1ccc(Cl)cc1)Nc1ccc(N2CCN(C(=O)c3ccco3)CC2)cc1,51*,0.7,0.5,1.1,32
C=CCNC(=S)NNC(=O)C(CCCC)CC(C)(C)O (stereo not drawn),x,x,x,0.52,x
O=C(C1CCN(S(=O)(=O)c2cccc3nsnc23)CC1)N1CCCc2ccccc21,11,1,0.9,1.6,4
